Experiments:
Assay in all cases: PBM binding z-score (relative to random genomic background probes); higher = stronger binding; sequences stand for … in GC…GCGATTGACAGCGTAGAATGAAGG
[1] = test system: FXR:RXRa (NR concentration 270 nM, RXRa partner concentration 90 nM)
How it was run: (§1)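 Binding z-scores take random background probes as their reference. They come from custom Agilent 4×180K protein-binding microarrays incubated 1 h with ligand-free nuclear receptor dimers, with antibodies against each partner (one per run) detecting binding. Scanned fluorescence was regression-normalized.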

[2] = test system: LXRa:RXRa (NR concentration 270 nM, RXRa partner concentration 90 nM)
How it was run: as §1

[3] = test system: LXRa homodimer (NR concentration 270 nM)
How it was run: as §1

[4] = test system: LXRb:RXRa (NR concentration 270 nM, RXRa partner concentration 90 nM)
How it was run: as §1

[5] = test system: LXRb homodimer (NR concentration 270 nM)
How it was run: as §1

[6] = test system: PPARa:RXRa (NR concentration 270 nM, RXRa partner concentration 90 nM)
How it was run: as §1

[7] = test system: PPARg:RXRa (NR concentration 180 nM, RXRa partner concentration 90 nM)
How it was run: as §1

[8] = test system: PPARg:RXRa 270nM:90nM, anti-RXR (NR concentration 270 nM, RXRa partner concentration 90 nM)
How it was run: as §1

[9] = test system: PPARg:RXRa 30nM:10nM, anti-RXR (NR concentration 30 nM, RXRa partner concentration 10 nM)
How it was run: as §1

[10] = test system: PPARg:RXRa 90nM:30nM, anti-RXR (NR concentration 90 nM, RXRa partner concentration 30 nM)
How it was run: as §1

[11] = test system: PPARg:RXRa DBDmut IVT, anti-RXR (DBD mutation: RXRa K156A/R161A, NR concentration 270 nM, RXRa partner concentration 90 nM)
How it was run: as §1

[12] = test system: PPARg:RXRa IVT, anti-PPARg (NR concentration 270 nM, RXRa partner concentration 90 nM)
How it was run: as §1

[13] = test system: PPARg DBDmut:RXRa IVT, anti-PPARg (DBD mutation: PPARg1 K132A/R137A, NR concentration 270 nM, RXRa partner concentration 90 nM)
How it was run: as §1

[14] = test system: PPARg DBDmut IVT, anti-PPARg (DBD mutation: PPARg1 K132A/R137A, NR concentration 270 nM)
How it was run: as §1

[15] = test system: PPARg homodimer (NR concentration 180 nM)
How it was run: as §1

[16] = test system: PXR:RXRa (NR concentration 270 nM, RXRa partner concentration 90 nM)
How it was run: as §1

[17] = test system: PXR homodimer (NR concentration 270 nM)
How it was run: as §1

[18] = test system: RARa:RXR (NR concentration 270 nM, RXRa partner concentration 90 nM)
How it was run: as §1

[19] = test system: RARa homodimer (NR concentration 270 nM)
How it was run: as §1

[20] = test system: RARb:RXRa (NR concentration 270 nM, RXRa partner concentration 90 nM)
How it was run: as §1

Sequence	PBM binding z-score [1]	PBM binding z-score [2]	PBM binding z-score [3]	PBM binding z-score [4]	PBM binding z-score [5]	PBM binding z-score [6]	PBM binding z-score [7]	PBM binding z-score [8]	PBM binding z-score [9]	PBM binding z-score [10]	PBM binding z-score [11]	PBM binding z-score [12]	PBM binding z-score [13]	PBM binding z-score [14]	PBM binding z-score [15]	PBM binding z-score [16]	PBM binding z-score [17]	PBM binding z-score [18]	PBM binding z-score [19]	PBM binding z-score [20]
CGTCCAAGGTAAAGGTCAGTGAAAGAGACTCGAA	3.41	3.38	0.618	3.01	-0.119	4.54	5.24	6.05	3.76	5.72	1.42	3.27	-0.427	-0.748	1.81	3.05	0.298	3.83	1.38	4.61
TCTGCTAGGTCAACGATGGTCTGCTAATCTGCTA	2.95	2.1	-0.371	1.35	0.041	2.92	1.92	2.64	1.66	2.11	3.96	3.88	0.46	1.25	0.811	0.995	-0.719	2	-0.907	3.83
CCTTACGGGTCACTGAGAGGTTATAGCATTTGGA	5.67	4.71	0.946	3.9	-0.26	5.58	4.88	4.87	1.69	3.68	3.25	3.46	0.696	-0.194	3.62	5.18	0.124	5.88	1.03	4.1
CACGAAAGGTCGGTTGAGGTGAGTATACGGATAA	2.53	2.25	0.0219	1.7	0.387	3	0.823	1.36	0.246	0.906	0.197	1.19	1.19	0.977	1.22	3.42	0.224	2.96	0.255	3.18
CATCCAAGGTCATAGGAGGTCAGTGAAGACAGAT	7.76	7.88	6.67	6.38	1.99	6.12	6.25	6.07	3.14	4.93	3.6	4.75	3.02	2.08	5.33	6.96	4.63	6.4	3.27	5.38
CGTCCAAGGTCAAAGGCCAGTGAAGAGATGACGG	7.32	5.28	0.422	3.87	0.919	6.01	6.49	6.54	3.55	5.57	3.42	4.02	0.425	0.106	3.37	4.39	0.655	5.25	0.426	5.29
CCTCGGAGGACAACGGGAGGTCAGAGCTGCCAGA	1.17	2.32	1.9	1.52	-0.594	2.1	0.336	0.563	-0.741	-0.147	-0.505	0.451	-1.39	-1.24	2.26	2.45	0.352	2.8	0.367	2.92
CCTACTGGGCCCAAGGTCATTGATTCCAATGCTC	2.45	2.46	1.44	2.53	0.0311	3.65	6.53	6.93	5.33	6.47	-0.0484	3.05	-0.816	-1.27	1.42	3.24	1.78	3.17	0.145	2.79
AATACAGGGCCATCGTAGGCCAGAGTACGCACAG	0.0639	0.221	-0.132	-0.283	-0.499	0.0726	0.954	-0.0465	-0.14	-0.0369	0.0782	0.608	0.846	-0.0733	-0.388	-0.255	-0.169	-0.00731	0.00973	0.931
ACTATTAGTTGCCTTAGGGCAACCGATACGACGC	0.218	0.346	0.285	0.202	0.935	0.287	0.672	0.279	0.294	0.358	-0.0728	0.674	0.726	0.896	0.221	0.335	-0.148	0.576	0.282	0.771
TCAGACAGGTGAAGGGAACTCAGGTACGCAGTCG	0.945	0.772	0.0804	0.859	0.193	1.25	0.602	2.23	3.93	2.93	2.87	0.387	-0.0761	-0.559	0.811	0.733	0.499	0.697	0.593	1.04
CTTCCAAGGTCAGCAGGTCAGTGAAAGCGACGTG	5.62	4.48	0.986	3.24	0.067	4.87	3.78	4.64	1.14	3.27	3.41	3.82	-0.278	-0.339	3.61	3.42	0.858	4.68	1.77	5.26
GCTAGCAGGCCATTTGGGTCACTCATTGACGGGC	0.033	-0.0107	-0.528	-0.128	-0.903	1	0.357	0.27	-0.512	-0.18	1.91	1.84	-1.26	-0.505	-0.295	0.252	-0.137	0.652	-0.74	1.26
CAAACTAGGTCACCAGAAGGTCAAAGTCCGCATG	6.14	6.04	4.65	5.24	1.41	6.22	9.74	7.94	6.18	7.98	8.93	9	4.64	2.7	9.04	5.96	2.47	7.6	3.53	5.18

— the supplement of paper PMC6555819
